# Source: PubChem BioAssay
# Where “and” joins values, the source holds several entries; their conditions need not be identical. Identical values can stand only once. Records with an inconclusive call do not appear. Some structures have more than one record in an assay (separate samples or runs), and their calls can disagree. Calls of active or inactive are those of the source. Cut-off read from the data, not from the text of the source, unless noted: active = inhibition above about 80%; inactive = the rest.
# Columns and labels:
# [1] = compounds altering viability of human ES cells (AID 493140; call rule not given here;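 note: cells exposed to compounds for four days before counting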); settings: human embryonic stem cell survival screen; stronger effect = higher value
# [2] = P. berghei load reduction in hepatocytes – cell-based, HepG2, luciferase luminescence, HepG2 viability, primary screen (AID 624349; in the data active = parasite load remaining mostly below about 12%, no sharp cut-off; inactive = mostly above about 10%;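 note: 100% = mean of DMSO negative control wells on the same plate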); settings: P. berghei liver stage in HepG2, luciferase luminescence, concentration not given here; parasite load remaining: stronger effect = lower value; viability: measured here: HepG2 viability without parasites
# [3] = target: 6-phosphogluconate dehydrogenase, decarboxylating (Homo sapiens) (UniProt P52209); assay: inhibition of human phosphogluconate dehydrogenase – biochemical, recombinant enzyme, NADPH absorbance, primary screen (AID 1159550;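 active = at least 20% inhibition of 6-phosphogluconate dehydrogenase activity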); settings: recombinant 6PGD, NADPH absorbance 341 nm; at 10 µM; stronger effect = higher value
# [4] = viability loss with induced miR-34 in A549 – imaging, A549 dox-inducible miR-34, nuclei and caspase counts, primary screen (AID 1347080;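 active = compounds whose cell count with miR-34 switched on is under 0.7 times the count with it off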); settings: A549 miR-34 inducible, Hoechst nuclei count, 48 h
# [5] = MELAS cybrid and Rieske KO viability enhancers – cell-based, MELAS cybrids, Rieske KO mouse fibroblasts, CellTiter-Glo, primary screen (AID 1508586;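 active = mean z-score across replicates of 1.96 or higher in either the MELAS or the Rieske mutant cell line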;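 note: z relative to plate mean and SD of compound and empty wells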); settings: low glucose
# [6] = target: Mitogen-activated protein kinase 7 (Homo sapiens) (UniProt Q13164); assay: Gal4-ERK5 driven luciferase induction – cell-based, HTS, primary screen (AID 1508626;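 active = luciferase signal above three times the same-plate solvent-only control wells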;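 note: luciferase driven by Gal4-ERK5 fusion binding five Gal4 sites before minimal TATA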); settings: HeLa Gal4-ERK5 transactivation, 18 h, at 5 µM, stronger effect = higher value
# [7] = viability loss in pontine glioma line – cell-based, SU-DIPG-IV, MIPE4.0, CellTiter-Glo, qHTS, dose response (AID 1347063; cut-off not given, nearly all actives have AC50 up to about 30 µM;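 note: compound exposure lasted 48 hours before the viability readout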); settings: CellTiter-Glo ATP luminescence
# [8] = galactose survival enhancers in mitochondrial complex I cybrids – cell-based, galactose medium, ATP luminescence, primary screen (AID 1645843;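 active = z-score of at least 1.8 in each of two replicates, scored against plate mean and spread of sample wells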;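 note: positive z means more ATP and so rescue of galactose-driven cybrid death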); settings: complex I mutant cybrid cells, 72 h, stronger effect = higher value
# [9] = growth inhibition, single agent or in combination, cell-based, chromothripsis tumors, cisplatin or BGB combos (AID 1671449); settings: LFS_MB_P medulloblastoma cells;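 note: cells exposed for 96 hours; 0% = vehicle DMSO and 100% = killing by high DMSO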
# [10] = growth inhibition, single agent and combos, cell-based, chromothripsis tumors, cisplatin or BGB combos (AID 1671450); settings: HDN33 neuroblastoma cells, stronger effect = higher value;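 note: cells exposed to compound for four days; 0% = vehicle DMSO and 100% = cell killing by high DMSO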
# [11] = growth inhibition, single agents and combos, ICB984, cell-based, cisplatin or BGB combos, synergistic combos for chromothripsis tumors (AID 1671451; call rule not given here;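 note: cells exposed for 96 hours before readout; 0% = vehicle DMSO and 100% = killing by high DMSO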); settings: ICB984 medulloblastoma cells, drug combinations, stronger effect = higher value
# [12] = growth inhibition, single agents and combos, LFS_MB_1R, cell-based, cisplatin or BGB combos, synergistic combos for chromothripsis tumors (AID 1671452); settings: LFS_MB_1R medulloblastoma cells, stronger effect = higher value;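 note: cells exposed for 96 hours before readout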
# [13] = growth inhibition, single agents and combos, HTB85, cell-based, BGB or cisplatin IC20 combos, synergistic combos for chromothripsis tumors (AID 1671453); settings: HTB85 osteosarcoma cells, drug combinations, stronger effect = higher value;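 note: cells exposed for 96 hours before readout; 0% = vehicle DMSO and 100% = high DMSO killing control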
# [14] = growth inhibition, MDA-MB-436, cell-based, BGB or cisplatin combos, synergistic combos for chromothripsis tumors (AID 1671458; call rule not given here;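 note: cells exposed for 96 hours; 0% = vehicle DMSO and 100% = killing by high DMSO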); settings: MDA-MB-436 breast carcinoma growth inhibition, drug combinations, stronger effect = higher value
# [15] = BT084 cell growth, single and combined drugs, ICGC_MB145, cisplatin and BGB IC40 combos (AID 1671461); settings: BT084 medulloblastoma cells, drug combinations, stronger effect = higher value;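 note: cells exposed to drugs for 96 hours; 0% = vehicle DMSO and 100% = high DMSO full killing control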
# [16] = RCMB18 cell growth, single agent and combined, cisplatin and BGB IC40 combos (AID 1671462); settings: RCMB18 medulloblastoma cells, stronger effect = higher value;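 note: cells exposed to compound for four days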
# [17] = CRL1545 cell growth, single agent and combined, cisplatin and BGB IC20 combos (AID 1671464); settings: CRL1545 osteosarcoma cells, stronger effect = higher value;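 note: cells exposed to compound for 96 hours before readout; 0% = vehicle DMSO and 100% = high DMSO killing control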
# [18] = stronger effect = lower value, cell number ratio, induced over uninduced
# [19] = measured here: relative caspase fold change +Dox/-Dox
# [20] = measured here: total cells with miR-34 induction, stronger effect = lower value
# [21] = measured here: total cells without miR-34 induction
# [22] = MELAS cybrid survival, CellTiter-Glo 48 h, stronger effect = higher value
# [23] = Rieske KO mouse fibroblast survival, CellTiter-Glo 72 h
# [24] = measured here: combination with BGB IC40, at 0.05 µM
# [25] = measured here: with BGB IC20 combination, at 0.5 µM
# [26] = measured here: with cisplatin IC20 combination, at 0.5 µM
# [27] = measured here: combination with cisplatin, at 0.5 µM
# Sequence of 6-phosphogluconate dehydrogenase, decarboxylating (Homo sapiens) (P52209 whole entry, looked up): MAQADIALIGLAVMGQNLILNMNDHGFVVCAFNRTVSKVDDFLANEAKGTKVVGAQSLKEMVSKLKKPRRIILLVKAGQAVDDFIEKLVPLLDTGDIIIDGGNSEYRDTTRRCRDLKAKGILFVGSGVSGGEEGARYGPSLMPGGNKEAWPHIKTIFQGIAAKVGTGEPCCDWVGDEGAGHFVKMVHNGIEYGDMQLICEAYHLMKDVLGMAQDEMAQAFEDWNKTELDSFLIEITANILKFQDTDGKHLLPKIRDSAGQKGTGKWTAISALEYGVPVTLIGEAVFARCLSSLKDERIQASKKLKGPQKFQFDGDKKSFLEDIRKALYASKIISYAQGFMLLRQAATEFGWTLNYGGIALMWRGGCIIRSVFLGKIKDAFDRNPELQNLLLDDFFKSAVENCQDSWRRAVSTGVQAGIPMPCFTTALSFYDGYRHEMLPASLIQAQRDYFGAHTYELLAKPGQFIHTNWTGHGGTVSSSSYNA
# Sequence of Mitogen-activated protein kinase 7 (Homo sapiens) (Q13164 whole entry, looked up, the tested form may be a part): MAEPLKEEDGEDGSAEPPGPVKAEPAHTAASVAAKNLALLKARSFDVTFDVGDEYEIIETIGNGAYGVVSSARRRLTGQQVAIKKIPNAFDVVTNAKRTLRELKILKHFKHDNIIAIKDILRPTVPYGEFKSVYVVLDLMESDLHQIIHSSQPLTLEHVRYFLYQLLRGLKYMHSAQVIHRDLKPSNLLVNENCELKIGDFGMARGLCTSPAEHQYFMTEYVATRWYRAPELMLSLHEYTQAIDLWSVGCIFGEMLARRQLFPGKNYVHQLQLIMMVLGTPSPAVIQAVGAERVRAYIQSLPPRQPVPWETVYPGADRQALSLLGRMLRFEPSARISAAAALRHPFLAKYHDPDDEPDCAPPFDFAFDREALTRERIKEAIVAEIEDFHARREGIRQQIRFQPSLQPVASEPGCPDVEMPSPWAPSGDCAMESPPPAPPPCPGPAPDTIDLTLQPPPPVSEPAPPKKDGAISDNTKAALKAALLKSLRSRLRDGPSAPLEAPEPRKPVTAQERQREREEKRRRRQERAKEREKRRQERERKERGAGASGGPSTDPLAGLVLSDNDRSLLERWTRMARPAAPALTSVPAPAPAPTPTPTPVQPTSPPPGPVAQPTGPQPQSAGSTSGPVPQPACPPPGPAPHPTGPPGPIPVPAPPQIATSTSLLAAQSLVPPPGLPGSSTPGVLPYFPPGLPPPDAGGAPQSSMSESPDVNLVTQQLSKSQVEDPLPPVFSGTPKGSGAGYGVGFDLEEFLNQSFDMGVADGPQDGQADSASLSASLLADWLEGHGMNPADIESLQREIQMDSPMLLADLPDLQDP
compound,measurement,setting,value
CCOc1ccc2c(c1)C(C)=CC(C)(C)N2,survival,[1],2.08 (inactive)
same,parasite load remaining,[2],29.9% (inactive)
same,viability,[2],95.9%
same,inhibition,[3],17.3% (inactive)
same,fold change,[4]; [18],0.841 (inactive)
same,fold change,[4]; [19],1.09
same,cell count,[4]; [20],8590
same,cell count,[4]; [21],10200
same,z-score,[5]; [22],1.71 (inactive)
same,z-score,[5]; [23],0.609
same,luciferase signal,[6],48 AU (inactive)
NC(=NCc1ccccc1)NC(=O)c1nc(Cl)c(N)nc1N,survival,[1],1.67 (inactive)
same,parasite load remaining,[2],116% (inactive) and 20% (inactive)
same,viability,[2],89.9% and 61%
same,inhibition,[3],-0.294% (inactive)
same,outcome,[7],inactive
same,z-score,[5]; [22],2.18 (active) and 1.24 (inactive)
same,z-score,[5]; [23],1.18 and 1.91
same,luciferase signal,[6],56 AU (inactive)
same,z-score,[8],-0.87 (inactive) and -0.455 (inactive)
COC1C(OC(N)=O)C(O)C(Oc2ccc3c(O)c(NC(=O)c4ccc(O)c(CC=C(C)C)c4)c(=O)oc3c2C)OC1(C)C (stereo not drawn),inhibition,[3],-15.7% (inactive)
same,fold change,[4]; [18],0.913 (inactive) and 0.926 (inactive)
same,fold change,[4]; [19],2.12 and 1.18
same,cell count,[4]; [20],9290 and 8980
same,cell count,[4]; [21],10200 and 9700
same,z-score,[5]; [22],-0.751 (inactive) and -0.28 (inactive)
same,z-score,[5]; [23],-1.31 and -0.896
same,z-score,[8],0.215 (inactive)
same,inhibition,"[9]; at 0.5 µM, stronger effect = higher value",-3.51% (inactive)
same,inhibition,"[9]; measured here: combination with BGB IC20, at 0.005 µM",-14%
same,inhibition,"[9]; measured here: combination with BGB IC40, at 0.005 µM",-18.4%
same,inhibition,[9]; [24],-8.09%
same,inhibition,"[9]; measured here: combination with cisplatin, at 0.5 µM, stronger effect = higher value",-1.03%
same,inhibition,"[9]; measured here: combination with cisplatin, at 5 µM, stronger effect = higher value",-41%
same,inhibition,"[10]; BGB combo, at 5 µM",-12%
same,inhibition,[10]; at 0.5 µM,-8.11% (inactive)
same,inhibition,"[10]; cisplatin combo, at 5 µM",0.721%
same,inhibition,[10]; [25],3.35%
same,inhibition,[10]; [26],2.19%
same,inhibition,"[10]; single agent, at 5 µM",-35.9%
same,inhibition,"[11]; BGB IC20 combo, at 0.005 µM",-23.7%
same,inhibition,"[11]; BGB IC40 combo, at 0.005 µM",-54.1%
same,inhibition,"[11]; BGB IC40 combo, at 0.05 µM",-30.8%
same,inhibition,[11]; at 0.5 µM,-1.24% (inactive)
same,inhibition,"[11]; cisplatin combo, at 0.05 µM",-30.8%
same,inhibition,"[11]; cisplatin combo, at 0.5 µM",-1.05%
same,inhibition,"[11]; cisplatin combo, at 5 µM",-22.8%
same,inhibition,"[11]; measured here: 5 uM single agent, at 5 µM",-16.3%
same,inhibition,[12]; at 0.5 µM,-15% (inactive)
same,inhibition,[12]; [24],-15.8%
same,inhibition,[12]; [27],17.7%
same,inhibition,"[12]; measured here: combination with cisplatin, at 5 µM",-65.5%
same,inhibition,[13]; at 0.5 µM,-17.6% (inactive)
same,inhibition,"[13]; measured here: with BGB IC20, at 0.5 µM",-24%
same,inhibition,"[13]; measured here: with BGB IC20, at 5 µM",20.3%
same,inhibition,"[13]; measured here: with cisplatin IC20, at 0.5 µM",-30.3%
same,inhibition,"[13]; measured here: with cisplatin IC20, at 5 µM",-20.2%
same,inhibition,"[13]; single agent, at 5 µM",-19%
same,inhibition,[14]; at 0.5 µM,-31.4% (inactive)
same,inhibition,"[14]; measured here: BGB combination, at 0.5 µM",-38.4%
same,inhibition,"[14]; measured here: BGB combination, at 5 µM",-32.4%
same,inhibition,"[14]; measured here: cisplatin combination, at 0.5 µM",-35.8%
same,inhibition,"[14]; measured here: cisplatin combination, at 5 µM",-21%
same,inhibition,[15]; at 0.5 µM,-4.18% (inactive)
same,inhibition,"[15]; cisplatin combination, at 0.5 µM",1.57%
same,inhibition,"[15]; cisplatin combination, at 5 µM",-32.1%
same,inhibition,"[15]; measured here: BGB IC40 combination 0.05 uM, at 0.05 µM",37.7%
same,inhibition,"[15]; single agent, at 5 µM",-18.6%
same,inhibition,[16]; at 0.5 µM,-22.3% (inactive)
same,inhibition,"[16]; cisplatin combo, at 5 µM",18.1%
same,inhibition,"[16]; measured here: BGB IC40 combination, at 0.05 µM",-10.1%
same,inhibition,[16]; [27],-16.8%
same,inhibition,"[16]; single agent, at 5 µM",-14.1%
same,inhibition,[17]; at 0.5 µM,-43.4% (inactive)
same,inhibition,[17]; [25],-36.9%
same,inhibition,[17]; [26],-46.6%
same,inhibition,"[17]; single agent, at 0.05 µM",-14.9%
same,inhibition,"[17]; single agent, at 5 µM",4.54%
